Screens as filed in PubChem.
KB-V1 MDR tox: qHTS assay for MDR1-selective chemotherapeutics: Primary screen using the drug-selected MDR subline cells KB-V1; KB-V1 MDR cells viability, CellTiter-Glo, 72 h; 400,000 compounds, 3.4% hits; Potency, µM (series often up to 46.1 µM), hits mostly cytotoxic; also: nearly all actives have a fitted effect of over 60% in size
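Readout: CellTiter-Glo luminescence, 10 min after addition. Cells: KB-V1 MDR subline, 72 h at 37 degrees C with compound. Analysis: corrected, normalized data fitted to concentration-effect curves.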
ELG1 DNA repair: qHTS screen for small molecules that inhibit ELG1-dependent DNA repair in human embryonic kidney (HEK293T) cells expressing luciferase-tagged ELG1. HEK293T ELG1-luciferase reporter, luminescence, 16 h; DNA damage induced by 5-fluorouridine. Potency, µM (doses to about 46.1 µM), most hits filed as inhibitors. 330,000 compounds, 2.3% hits; also: nearly all actives have a fitted effect of over 55% in size
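In this reporter screen, reduction of luminescence relative to DMSO vehicle indicated activity. Compounds and 5-fluorouridine were added together to 2,000 cells per well, incubated for 16 hr at 37 °C, then developed with ONE-Glo.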
MCF10A rereplic: A quantitative high throughput screen for small molecules that induce DNA re-replication in MCF 10a normal breast cells | AID 624296, 2012 | 350,000 compounds, 2.9% hits | MCF 10A DNA re-replication, Hoechst nuclear intensity, 48 h | Potency, µM (titrated, usually from 46.1 µM), actives largely listed as activators; also: nearly all actives have a fitted effect of over 50% in size
SW480 rereplic: A quantitative high throughput screen for small molecules that induce DNA re-replication in SW480 colon adenocarcinoma cells | Potency, µM (titrated, usually from 46.1 µM), actives largely listed as activators | 340,000 compounds, 1.8% hits | SW480 DNA re-replication, Hoechst DNA content imaging, 48 h; also: nearly all actives have a fitted effect of over 55% in size
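Image-based DNA-content assay: after two days of treatment, nuclei were labelled with the DNA dye Hoechst and imaged, and hits were compounds raising the count of nuclei showing high fluorescence intensity.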
KB-3-1 cytotox: qHTS assay for MDR1-selective chemotherapeutics: Primary screen using the parental adenocarcinoma cell KB-3-1 | KB-3-1 viability, CellTiter-Glo ATP luminescence, 72 h | Potency, µM (series often up to 46.1 µM), hits mostly cytotoxic | 400,000 compounds, 1.4% hits | AID 1347075, 2019; also: nearly all actives have a fitted effect of over 60% in size
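Cytotoxicity in the drug-sensitive parental line KB-3-1 was scored as loss of CellTiter-Glo luminescence following 72 h incubation with compound. Values come from curve fitting of normalized concentration-response data.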
Of the large screens only hits and unclear results are named; the others gave an inactive call; ! = repeats disagree. A selection: hits, their analogues and other compounds. The true share with any hit is near 8.1%. Calls follow the shape of the dose curve; as a rule, active = well fitted curve in the direction sought with a large enough effect; inconclusive = small, poorly fitted or top-dose-only effect, or another doubt; inactive = no such curve, though single readings can be large; an effect the other way counts as inactive or inconclusive.

O=C(NC1CCCCC1)C(c1ccco1)N(CCc1ccccc1)C(=O)C(F)(F)F (stereo not drawn)	KB-V1 MDR tox 7.3µM, KB-3-1 cytotox inconclusive
COc1cc(-c2noc(C)c2C#Cc2ccccn2)cc(OC)c1OC	KB-V1 MDR tox 1.3µM!, ELG1 DNA repair inconclusive, MCF10A rereplic inconclusive, SW480 rereplic 3.7µM, KB-3-1 cytotox 0.58µM!
O=C(CCCl)Nc1cc(SCCO)cc([N+](=O)[O-])c1	none
CCOC(=O)C1=C(O)CSC1=Nc1ccc(C)cc1	none
O=C(NCC(=O)N1CCN(c2ccccc2)CC1)c1ccc(Cl)cc1	none
COC(=O)c1cc(S(=O)(=O)N(Cc2ccccc2)C(C)(C)C)c[nH]1	MCF10A rereplic 23.1µM, SW480 rereplic 6.51µM, KB-3-1 cytotox inconclusive
O=C(O)c1cc(S(=O)(=O)Nc2cccc(S(=O)(=O)N3CCCC3)c2)ccc1Cl	none
CCCC(C)NC(=O)CN(Cc1ccco1)S(=O)(=O)c1ccccc1 (stereo not drawn)	none
c1cc(SC2CCCCC2)cc(-c2nc3cnccn3c2NC2CCCCC2)c1	KB-V1 MDR tox inconclusive, ELG1 DNA repair inconclusive, MCF10A rereplic 5.8µM, SW480 rereplic 3.3µM, KB-3-1 cytotox inconclusive
COc1ccc(C(=O)Nc2ccccc2N2CCOCC2)cc1[N+](=O)[O-]	KB-V1 MDR tox 20.6µM
CCOC(=O)c1ccc(-n2ccnc2)c(NC(=O)c2ccc(C(C)(C)C)cc2)c1	ELG1 DNA repair inconclusive, MCF10A rereplic inconclusive, SW480 rereplic 13µM
O=c1c2cccnc2[nH]c(=S)n1CCCN1CCN(c2ccccc2F)CC1	MCF10A rereplic inconclusive, KB-3-1 cytotox 13µM
Cc1ccc(C(=O)N2CCN(c3ccccc3F)CC2)cc1S(=O)(=O)N1CCOCC1	none
COC(=O)c1ccc(NC(=O)CC(=O)Nc2ccc(C(=O)OC)cc2)cc1	MCF10A rereplic 15µM
COc1cc2c(cc1OC)C(C)N(C(=O)c1nccnc1C(=O)O)CC2 (stereo not drawn)	none
COc1ccc(OC)c(C2C3=C(CCCC3=O)Nc3c2c(=O)n(C)c(=O)n3C)c1 (stereo not drawn)	none
O=C(N/N=C\c1cn[nH]c1-c1ccc(Cl)cc1)c1cccs1	MCF10A rereplic inconclusive
CCCN(CC(=O)Nc1ccccc1C)C(=O)c1ccc(N2CCOCC2)c([N+](=O)[O-])c1	none
CN(c1ccccc1C(=O)Nc1ccccc1C(=O)NCc1ccco1)S(C)(=O)=O	KB-V1 MDR tox 14.6µM
NC(=S)N=Nc1c(O)n(CCCl)c2ccc(Br)cc12	KB-V1 MDR tox inconclusive, ELG1 DNA repair 14.6µM, MCF10A rereplic inconclusive, KB-3-1 cytotox inconclusive
CCc1ccc(Nc2nnc(SCC(=O)Nc3ccc(C(=O)O)cc3)s2)cc1	ELG1 DNA repair inconclusive
COc1ccc(-c2cc(C(=O)Nc3nc4c(C)cccc4s3)c3ccccc3n2)cc1OC	ELG1 DNA repair inconclusive, MCF10A rereplic inconclusive
CCN(CC)CCNc1nc2c(c(=O)[nH]c(=O)n2C)n1CC(O)COc1ccc(Cl)cc1Cl (stereo not drawn)	none
CCn1c(=O)n(CC)c2cc(N3CCCC3)c(NC(=O)c3cc(Cl)ccc3OC)cc21	ELG1 DNA repair 18µM, MCF10A rereplic inconclusive, SW480 rereplic inconclusive, KB-3-1 cytotox inconclusive
Cn1c(=O)oc2cc(S(=O)(=O)N3CCCC(C(=O)NC4CCCc5ccccc54)C3)ccc21 (stereo not drawn)	KB-V1 MDR tox inconclusive, ELG1 DNA repair 2.91µM, KB-3-1 cytotox 5.8µM
O=C(COc1ccc2c3c(c(=O)oc2c1)CCC3)NCc1ccccn1	ELG1 DNA repair inconclusive
Cc1c(Cl)c([N+](=O)[O-])nn1CCCC(=O)Nc1c(C)n(C)n(-c2ccccc2)c1=O	none
CC(C)CNC(=S)NC(=O)c1ccccc1Cl	ELG1 DNA repair inconclusive
CCOC(=O)C1=C(C)NC(C)=C(C(=O)OCC)C1C(=O)OCC(=O)N1c2ccccc2CC1C (stereo not drawn)	ELG1 DNA repair 23.1µM
COc1ccc(CC(=O)Nc2nc(-c3ccncc3)cs2)cc1	ELG1 DNA repair 18µM
Cc1ccccc1OCC(=O)OCC(=O)c1ccc(-c2ccccc2)cc1	ELG1 DNA repair inconclusive
CCS(=O)(=O)c1ccc(O)c(NC(=O)Nc2ccc(C(C)(C)C)cc2)c1	ELG1 DNA repair 15µM
O=C(/C=C/c1ccccc1[N+](=O)[O-])N1CCCCC1	none
CC(Oc1cccc2cccnc12)C(=O)N/N=C/c1ccccc1 (stereo not drawn)	KB-V1 MDR tox inconclusive
O=C(O)c1ccc(Nc2nc(-c3cc4ccccc4oc3=O)cs2)cc1O	ELG1 DNA repair inconclusive, MCF10A rereplic 13µM, SW480 rereplic inconclusive
Cc1ccc(-n2ncc3c(=O)n(Cc4cccnc4)cnc32)cc1	KB-V1 MDR tox 12µM, ELG1 DNA repair inconclusive, KB-3-1 cytotox 18µM
O=C(CCN1CCc2ccccc2C(c2ccccc2)C1)c1ccc2c(c1)OCCO2 (stereo not drawn)	KB-V1 MDR tox inconclusive, MCF10A rereplic 5.2µM, SW480 rereplic inconclusive, KB-3-1 cytotox inconclusive
CCOC(=O)C1CCCN(C(=O)c2ccc3c(=O)n(CCOC)c(=S)[nH]c3c2)C1 (stereo not drawn)	KB-V1 MDR tox 23.1µM, ELG1 DNA repair 8.2µM, MCF10A rereplic inconclusive
CS(=O)(=O)N(CCC#N)Cc1ccc(/C=C2\C(=O)Nc3ccccc32)o1	ELG1 DNA repair 7.3µM
Cc1cc(C(=O)COc2cccc(-n3cnnn3)c2)c(C)n1-c1ccccc1	KB-V1 MDR tox inconclusive, ELG1 DNA repair inconclusive, MCF10A rereplic inconclusive, KB-3-1 cytotox inconclusive
Cc1cc(-c2[nH]nc3c2C(c2ccc(Cl)cc2)C(C#N)=C(N)O3)c(C)s1 (stereo not drawn)	none
Cc1cc(NC(=O)CN2CCOCC2)n(-c2ccccc2)n1	none
CCNC(=S)N(Cc1cc2cccc(C)c2[nH]c1=O)C1CCCC1	KB-V1 MDR tox 18.4µM, ELG1 DNA repair inconclusive, KB-3-1 cytotox inconclusive
COc1ccc(C(=O)c2ccc(Br)cc2)c(OC)c1OC	SW480 rereplic inconclusive (no result: ELG1 DNA repair)
COc1ccc(NC(=S)NC2CCCCCC2)c(OC)c1	KB-V1 MDR tox 18µM, KB-3-1 cytotox inconclusive
